Test systems include DU-145 prostate; K-562 leukemia; MALME-3M melanoma; MDA-MB-231 breast; RXF 393 renal; SF-268 CNS; SF-295 CNS; SF-539 CNS; UACC-257 melanoma; M14 melanoma; HCT-15 colon; HT29 colon; SNB-75 CNS; SNB-19 CNS; U251 CNS; PC-3 prostate; SK-MEL-5 melanoma; UACC-62 melanoma; LOX IMVI melanoma; SK-MEL-28 melanoma.
Holding throughout (test): NCI-60 one-dose screen, 48 h (100 = growth as untreated, 0 = no growth, -100 = all killed)
Holding throughout (conditions): 10 µM unless noted

Structures are written as SMILES. This is part of a sample that, as a whole, favours compounds with a hit. Of some 83,000 tested, about 20% had one in any assay.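 Percent growth is the endpoint: 0 to 100 indicates growth inhibition (40 means 60% inhibition), 0 means no net growth, and negative values indicate cell death.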 A number with no mark means an inactive call. The source made the active and inactive calls. The calls were made as follows: active = growth percent below 10; inactive = the rest.

Regarding `CCNC(=O)Nc1nc2ccc(Oc3ccnc(C(=O)NC)c3)cc2s1`, the growth in the test with DU-145 prostate was 103%; in the test on K-562 leukemia, 8.24% (active); in the test on MALME-3M melanoma, 67.3%; in the test with MDA-MB-231 breast it was 73%; in the test on RXF 393 renal, 103%; in the test with SF-268 CNS, 92.8%. In addition, the growth with SF-295 CNS was 70.5%; with SF-539 CNS, 77.6%; in the test on UACC-257 melanoma, 87.1%; in the test on M14 melanoma, 40.7%; with HCT-15 colon, 52.7%; with HT29 colon, 29.8%. Further, the growth with SNB-75 CNS is 77.1%; in the test with SNB-19 CNS it was 81%; in the test on U251 CNS it was 58%; with PC-3 prostate it was 76.1%; in the test with SK-MEL-5 melanoma, 66.8%; in the test on UACC-62 melanoma it was 60%. Besides, the growth is 70.7% in the test with LOX IMVI melanoma and 80.3% in the test on SK-MEL-28 melanoma.

In the case of `COc1cc(N2CCC(N3CCN(C)CC3)CC2)ccc1Nc1ncnc(Nc2ccccc2S(=O)(=O)C(C)C)n1`, the growth in the test with DU-145 prostate was 100%; with K-562 leukemia it was 94%; with MALME-3M melanoma it was 106%; in the test on MDA-MB-231 breast, 95.9%; with RXF 393 renal, 133%; with SF-268 CNS it was 100%. Further, the growth is 104% with SF-295 CNS; 100% in the test on SF-539 CNS; 108% in the test with UACC-257 melanoma; 93.3% in the test on M14 melanoma; 103% in the test with HCT-15 colon; 84.1% in the test on HT29 colon. In addition, the growth was 101% in the test with SNB-75 CNS; 98.6% in the test on SNB-19 CNS; 101% in the test with U251 CNS; 93.7% in the test on PC-3 prostate; 110% in the test with SK-MEL-5 melanoma; 102% with UACC-62 melanoma. Besides, the growth in the test on LOX IMVI melanoma is 103%; in the test on SK-MEL-28 melanoma it was 105%.

Turning to `COc1cc2c(Oc3ccc4[nH]c(C)cc4c3F)ncnc2cc1OCCCN1CCCC1`, the growth with DU-145 prostate is 96.8%; with K-562 leukemia, 71.2%; with MALME-3M melanoma, 101%; in the test on MDA-MB-231 breast, 104%; in the test with RXF 393 renal it was 74.7%; in the test with SF-268 CNS, 72.2%. The growth in the test on SF-295 CNS was 97.7%; in the test with SF-539 CNS, 45.2%; in the test on UACC-257 melanoma, 98.8%; in the test with M14 melanoma, 92.8%; in the test on HCT-15 colon, 99.4%; in the test with HT29 colon it was 83.9%. Further, the growth was 50.9% with SNB-75 CNS; 88.2% in the test with SNB-19 CNS; 63.2% in the test with U251 CNS; 103% with PC-3 prostate; 104% in the test with SK-MEL-5 melanoma; 103% in the test on UACC-62 melanoma. Besides, the values for the growth in the test with LOX IMVI melanoma and in the test with SK-MEL-28 melanoma were 85.8% and 95.8%, respectively.

`Nc1c(Cl)cccc1[N+](=O)[O-]`: the growth with DU-145 prostate was 111%; in the test with K-562 leukemia, 101%; with MALME-3M melanoma it was 96.7%; with MDA-MB-231 breast, 99.3%; in the test on RXF 393 renal it was 115%; with SF-268 CNS, 105%. For the same compound, the growth was 107% in the test with SF-295 CNS; 108% in the test with SF-539 CNS; 108% in the test with UACC-257 melanoma; 108% in the test with M14 melanoma; 104% with HCT-15 colon; 111% with HT29 colon. Moreover, the growth was 104% in the test on SNB-75 CNS; 103% in the test with SNB-19 CNS; 103% in the test with U251 CNS; 98.4% with PC-3 prostate; 104% with SK-MEL-5 melanoma; 101% with UACC-62 melanoma. Also, the growth was 103% with LOX IMVI melanoma and 106% in the test with SK-MEL-28 melanoma.

As to `O=C1C=CC2(NN=C(c3ccccc3)N2c2cccc(Cl)c2)C(Cl)=C1` (stereo not given), the growth in the test with DU-145 prostate is 103%; with K-562 leukemia it was 28.6%; with MALME-3M melanoma it was 107%; with MDA-MB-231 breast it was 61.6%; in the test with RXF 393 renal, 92.4%; with SF-268 CNS, 74.9%. Besides, the growth was 76.7% in the test on SF-295 CNS; 96.8% with SF-539 CNS; 78.4% in the test with UACC-257 melanoma; 84.7% in the test with M14 melanoma; 79.6% with HCT-15 colon; 87.8% in the test on HT29 colon. Also, the growth in the test with SNB-75 CNS is 82%; in the test with SNB-19 CNS, 94.3%; in the test on U251 CNS, 84.6%; with PC-3 prostate, 58.3%; in the test with SK-MEL-5 melanoma, 91.8%; with UACC-62 melanoma, 44.3%. In addition, the growth was 71.2% in the test with LOX IMVI melanoma and 111% in the test on SK-MEL-28 melanoma.

In the case of `C#Cc1cccc(Nc2ncnc3cc4c(cc23)OCCOCCOCCO4)c1`, the growth is 47.8% in the test on DU-145 prostate; 36.2% in the test with K-562 leukemia; 84.8% in the test on MALME-3M melanoma; 67.4% with MDA-MB-231 breast; 40.7% in the test on RXF 393 renal; 51.6% in the test on SF-268 CNS. Further, the growth in the test on SF-295 CNS was 39.6%; in the test with SF-539 CNS, 80.5%; with UACC-257 melanoma, 38.9%; with M14 melanoma, 49.2%; in the test on HCT-15 colon it was 68.8%; in the test on HT29 colon, 57%. Moreover, the growth was 57.7% in the test with SNB-75 CNS; 60.9% with SNB-19 CNS; 57% in the test with U251 CNS; 57.3% in the test with PC-3 prostate; 58.1% with SK-MEL-5 melanoma; 32.9% with UACC-62 melanoma. Also, the growth in the test on LOX IMVI melanoma is 51%; in the test with SK-MEL-28 melanoma, 57.6%.

As for `Oc1ccc(C(c2ccc(O)cc2)C(Cl)(Cl)Cl)cc1`, the growth in the test on DU-145 prostate is 109%; in the test on K-562 leukemia, 79.7%; with MALME-3M melanoma it was 134%; in the test with MDA-MB-231 breast, 98.2%; in the test on RXF 393 renal, 101%; in the test on SF-268 CNS it was 96.9%. Further, the growth was 96.1% in the test on SF-295 CNS; 99.9% in the test on SF-539 CNS; 119% in the test with UACC-257 melanoma; 105% in the test on M14 melanoma; 93.4% in the test with HCT-15 colon; 110% in the test on HT29 colon. In addition, the growth in the test on SNB-75 CNS was 66.4%; in the test on SNB-19 CNS, 99.9%; with U251 CNS it was 106%; in the test with PC-3 prostate, 75.2%; in the test on SK-MEL-5 melanoma, 100%; in the test with UACC-62 melanoma, 79.8%. In addition, the growth with LOX IMVI melanoma is 87.6%; with SK-MEL-28 melanoma, 113%.

The values above are taken from PubChem BioAssay (NCI).
